High-throughput results: PubChem BioAssay, National Center for Advancing Translational Sciences (NCATS)
The full list was thinned out, with hits kept by preference.
Shiga inhibitor = inhibitors of Shiga toxin in Vero cells; Vero cells, Shiga toxin protein synthesis inhibition reporter; AID 2315; actives 9.2% (n = 290,000); inhibition, % at 38.7 µM; in the data active means inhibition mostly above about 28%, no sharp cut-off; inactive means mostly below about 43%; further: 0% is about no effect
Marburg entry inh = blocks Marburg virus binding to or entry into cells | Marburg virus pseudotyped entry inhibition, cell reporter | Potency, µM (series often up to 37.8 µM), for the others: at the top dose activity change, negative = inhibition, usual class: inhibitors | AID 540276 | actives 1.8% (n = 300,000); calls by dose curve; tested in HEK293 cells; further: potency means the concentration at half of the fitted maximal effect; on the % scale 0 is the no-effect control and ±100 the full control effect
LASV entry inh = inhibitors of Lassa virus binding or cell entry; Lassa virus pseudotype entry inhibition, cell reporter; AID 540256; actives 1.2% (n = 300,000); Potency, µM (series often up to 37.9 µM), for the others: at the top dose activity change, negative = inhibition, actives largely listed as inhibitors; calls by dose curve; tested in HEK293 cells; further: potency means the concentration at half of the fitted maximal effect; on the % scale 0 is the no-effect control and ±100 the full control effect; nearly all actives have a fitted effect of over 50% in size
AMA1 RON2 block = AMA1-RON2 (P. falciparum) interaction inhibition | Potency, µM (series often up to 58.2 µM), for the others: at the top dose activity change, negative = inhibition, hits mostly inhibitors | AlphaScreen AMA1-biotinylated RON2 peptide binding | actives 0.2% (n = 360,000) | AID 720542; active means well fitted inhibition curve with a large enough effect; inconclusive means small, poorly fitted or top-dose-only effect; inactive means no such curve, though single readings can be large or run the other way;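 further: potency means the concentration at half of the fitted maximal effect; 0% = vehicle wells and -100% = peptide control; nearly all actives have a fitted effect of over 45% in size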
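AMA1 (3D7) with his tag at 25 nM final met compounds first, then biotinylated RON2 peptide at 25 nM; detection used donor plus acceptor beads, 10 µg/mL apiece, read by AlphaScreen after 30 min at room temperature.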
CHX counter = counter-screen for Shiga toxin inhibitors: cycloheximide protein synthesis inhibition; cell reporter, cycloheximide protein synthesis inhibition counterscreen; max response, %; actives 12% (n = 300,000); in the data active means max response mostly above about 13%, no sharp cut-off; inactive means mostly below about 14%; further: read at 38.3 µM for the half of the compounds with a filed dose; 0% is about no effect
Numbers without * were called inactive; ? = inconclusive; . = not tested or not shown; [ ] = remark or other dose.

SMILES	Shiga inhibitor	Marburg entry inh	LASV entry inh	AMA1 RON2 block	CHX counter
Cc1ccc(-n2nc(CO)c(C(=O)NCCCCc3ccccc3)n2)cc1	.	?	18.4%[46.1 µM]	.	.
CCOC(=O)C1CCN(C(=O)c2cc3cc4cc(OC)ccc4nc3o2)CC1	28.7	?	1.6%	4.7%	32.2*
COc1cc(/C=N/N(C)C)ccc1OC(=O)c1cccs1	71.1*	3.2%	24.1%	?	28.7*
O=C(O)C1CC(=O)n2c(nc3ccccc32)S1 (stereo not given)	25.8	0.8%	-1.7%	13.9%	0.6
Cc1ccccc1Cn1cc(NC(=O)c2cc(-c3ccco3)on2)cn1	61.1*	.	.	2.9%	19.5
COc1ccc(-c2c(C)c3ccc(O)cc3oc2=O)cc1OC	8.4	.	.	-7.8%	0.9
Fc1cc(F)c2nc(N3CCCC3)sc2c1	150.4*	2.7%[46.1 µM]	2.6%	4.2%	29.3*
Cc1ccc(NC(=O)C(OC(=O)c2ccc(C=O)cc2)c2ccccc2)cc1Cl (stereo not given)	5.4	-9.6%[46.1 µM]	?	0.8%	14.7*
Cc1ccc(CNC(=O)c2cccn2-c2nnc(N3CCCCC3)s2)cc1	.	.	8.4%[46.1 µM]	.	.
COc1cc(CNC2CCCC2)cc(Cl)c1OCc1ccc(F)cc1	-10.9	?	?	-1.8%	-3.7
COc1ccccc1C1=NC(c2ccc(F)cc2)N=C1C (stereo not given)	87.9*	?	?	-8.0%	28.1*
Cc1ccc2c(c1)sc1nc(=O)n(-c3ccccc3)c(=O)n12	93.0*	?	-26.9%[46.1 µM]	-3.1%	44.6*
Cc1nc(-c2ccc(NC(=O)C3CC3)cc2)cs1	80.6*	?	-7.3%[46.1 µM]	-5.2%	22.7*
Brc1ccccc1OCCCCn1cnc2ccccc21	42.1*	?	?	-10.8%	25.7*
Cc1ccccc1NC(=O)CSc1c(C(C)C)cnc2c1c(=O)n(C)c(=O)n2C	.	.	-1.0%[46.1 µM]	.	.
C=C(C)c1cc2c(ccc3ccc(=O)oc32)o1	.	.	.	8.0%	.
O=C(COC(=O)Cc1ccc(F)cc1)Nc1ccc(Cl)cn1	.	.	.	-6.7%	.
CN(C)C1=NCCN1CCc1cccc(F)c1	-4.0	.	.	5.4%	-2.4
O=C(CN(C(=O)CNS(=O)(=O)c1ccccc1)c1ccc2c(c1)OCCO2)NC1CCCCC1	17.5	14.8%	7.9%	-6.5%	24.0*
CC(=O)NCCCC(=O)NNC1CC(=O)N(c2cccc(Cl)c2)C1=O (stereo not given)	-4.8	-2.7%[14.2 µM]	1.0%	15.9%	-2.6
C(=N\Nc1ncnc2sc3c(c12)CCC3)/c1cccs1	-19.7	-6.6%	.	.	-3.6
CCC(C)Cn1c(C(C)O)nc2ccccc21 (stereo not given)	8.6	?	?	-9.5%	3.8
COc1ccccc1NS(=O)(=O)c1cccc(NC(=O)c2cc3ccccc3oc2=O)c1	86.8*	-27.0%[46.1 µM]	0.4%	-1.1%	59.6*
NC(CCc1ccccc1)c1csc(Nc2nncc3ccccc23)n1 (stereo not given)	.	.	.	97.6%	.
O=C(Nc1ccc(F)c(Cl)c1)c1cc(-c2ccco2)on1	61.7*	4.3%[46.1 µM]	-3.1%	-18.8%	15.7
SMILES	Shiga inhibitor	Marburg entry inh	LASV entry inh	AMA1 RON2 block	CHX counter
O=C(Nc1ccc(CN2CCOCC2)cc1)c1cc2ccccn2n1	38.2*	?	6.51µM*	18.9%	21.8*
CC(=O)NCc1ccc(S(=O)(=O)N2CCN(S(=O)(=O)c3ccc4ccccc4c3)CC2)cc1	.	?	?	12.4%	.
O=c1[nH]n(CC2COC3(CCCCC3)O2)c(=O)c2ccccc12 (stereo not given)	43.4*	13.4%	10.9%	2.6%	32.7*
COc1ccc(C2Nc3ccccc3C(=O)N2O)cc1OC (stereo not given)	16.4	-23.4%	13.1%	9.1%	20.3*
C#CCN1C(=O)[C@]2(O[C@H](C)CC3=CCCC32)c2c(Br)cccc21 (stereo not given in full)	.	-15.3%[14.2 µM]	?	.	.
Clc1ccc(CSc2nc3ccncc3[nH]2)cc1	51.1*	.	.	-8.4%	50.6*
C=C(C)C(=O)Nc1ccc2c(c1)OCCOCCOCCO2	-7.2	11.2µM*	-5.0%[46.1 µM]	-2.1%	-3.3
CCOC(=O)c1sc(N)nc1-c1ccccc1	-2.5	.	.	5.2%	-2.6
COc1ccc(S(=O)(=O)Nc2cccc3cccnc23)c([N+](=O)[O-])c1	-7.3	.	.	.	31.4
COc1ccc(N2CCN(C(=O)COC(=O)c3ccc(C)o3)CC2)cc1	.	20.5%	?	13.0%	.
COc1ccc(/C=C/C(=O)NC(C)C)cc1Br	3.9	11.7%	3.2%	3.8%	13.2*
COc1ccc(CCNC(=O)NC23CC4CC(CC(C4)C2)C3)cc1	62.1	-24.3%	2.6%	0.2%	30.2
COC(c1ccccc1)c1nnc(CCC(=O)N(C)C(C2CC2)C2CC2)o1 (stereo not given)	83.8*	?	5.2%	-2.7%	50.2*
CCCCOc1cc(C(=O)NCCN(CC)CC)c2ccccc2n1	-19.5	10.3µM*	13µM*	11.2%	-3.6
CN1CCc2c(sc(NC(=O)c3ccc4ccccc4c3)c2C(N)=O)C1	91.8*	.	.	.	48.8*
Cc1ccc2nc(-c3ccc(NC(=O)CN4C(=O)c5ccccc5C4=O)cc3)sc2c1	108.4*	?	?	12.6%	75.3*
COCCNC(=O)c1[nH]c2cc(C)ccc2c1Sc1ccc(Cl)cc1	.	7.6%[46.1 µM]	7.4%[46.1 µM]	.	.
CC1(C)Cc2c(cnn2-c2ccc(F)cc2)C(NC(=O)C2=NNC(=O)CC2)C1 (stereo not given)	39.4*	.	.	-13.7%	28.5*
COc1ccccc1CNc1cc(C)ccn1	.	?	-4.1%[46.1 µM]	-6.5%	7.6
CC(=O)c1sc(NC(=O)c2cc(-c3ccccc3)nn2-c2ccccc2)nc1C	-18.9	?	?	7.2%	2.3
Cc1cccc(NC(=O)c2ccc(N3CCOCC3)c([N+](=O)[O-])c2)n1	72.3*	-20.2%	0.9%	5.4%	38.2*
COc1cc(OC)cc(C(=O)N[C@H](C(=O)NCc2ccco2)C(C)C)c1	-9.3	-26.9%[46.1 µM]	-16.9%[46.1 µM]	-0.7%	7.4
COc1cc(C2N(c3ccccc3)CCN2c2ccccc2)ccc1OC(C)=O	55.9	12.5%[46.1 µM]	13.8%	-2.3%	47.1*
COc1cc(C)ccc1OCc1cc(C(=O)NCc2ccncc2)no1	106.5*	?	-4.3%	-14.1%	59.4*
N=c1c2c3c(sc2nc2n1CCCCC2)CCCCC3	73.3*	?	15.4%	-0.8%	31.7*
SMILES	Shiga inhibitor	Marburg entry inh	LASV entry inh	AMA1 RON2 block	CHX counter
COc1ccc(-c2csc(NC(=O)c3c(OC)cccc3OC)n2)cc1	-7.6	-19.7%	-1.5%	-14.1%	-3.0
CC(=O)n1c2c(c3ccccc31)OC(N)=C(C#N)C2c1ccc(C(C)C)cc1 (stereo not given)	83.4*	3.0%	-8.7%	-4.3%	46.2*
CCOC(=O)[C@]12CCCC=C1N(Cc1cccc3ccccc13)C(=O)[C@H](CC(=O)N1CCCC1)C2	.	.	.	-13.3%	.
Cc1ccc(N(C)S(=O)(=O)c2cccc(C(=O)NCC(c3ccco3)N3CCCC3)c2)cc1 (stereo not given)	.	.	.	-7.8%	.
CC1=NN(C(=O)c2csc(C)c2C)C(O)(C(F)(F)F)C1 (stereo not given)	47.2*	?	10.2%	51.2%	37.3*
COCCC(=O)N1CCc2ccc(NC(=O)c3ccc(C(F)(F)F)cc3)cc2C1	26.2*	.	.	-9.4%	14.5
O=C(Nc1cccc(S(=O)(=O)NCc2ccco2)c1)c1ccc(Cl)cc1	.	?	-23.8%[46.1 µM]	14.2%	.
CC(C)NC(=O)Nc1ccc2c(c1)C(=O)N([C@H](C)CO)C[C@H](C)[C@@H](CN(C)C(=O)NC(C)C)O2	.	.	.	7.7%	.
CC1(c2nnc(-c3ccc(Cl)cc3)o2)CC(c2cccnc2)=NO1 (stereo not given)	.	.	.	-2.5%	.
CCCNC(=O)c1onc(CSc2ccc(F)cc2)c1C(=O)NCCOC	.	.	.	4.3%	.
